This passage reports survival results from PubChem BioAssay AID463173 (ICCB-Longwood Screening Facility, Harvard Medical School, 2010).

Hit rate of the full screen: of about 52,000 compounds, about 4,300 (8.3%) were called active. The sample holds actives, similar compounds and a random draw of the others, so the mix is not that of the screen. A number with no mark means an inactive call. No stated cut-off is given here; in the data, active means survival mostly below about 52% (no sharp cut-off); inactive means mostly above about 56%.

The test relates to DeltatarO mutant. The test is described as follows: growth inhibition of S. aureus wild type versus tarO mutant, primary screen, teichoic acid synthesis inhibitors, RN4220, OD600 (AID 463173). Conditions: OD600, 18 h, active compounds read low, screened at 18.75 µg/mL (by protocol).
Turning to `CC(=O)c1ccc(NC(=O)c2cn(-c3ccccc3)nc2-c2ccc(Br)cc2)cc1`, the survival was 75%.

For `COc1cc(NC(=O)CSc2nc(C)c(C(=O)Nc3ccccc3)c(-c3ccc(OC)c(OC)c3)c2C#N)c(OC)cc1Cl`, the survival is 61%.

On to `Cn1cnc(S(=O)(=O)N2CCC(C(=O)N3CCN(c4cccc(C(F)(F)F)c4)CC3)CC2)c1`, for which the survival was 106%.

As for `COC(=O)c1cc(NC(=O)Cn2nc(-c3ccc(C)c(C)c3)ccc2=O)cc(C(=O)OC)c1`, the survival was 65%.

For `CCCCn1c(=NC(=O)c2c(-c3c(F)cccc3Cl)noc2C)c(C(=O)OCC)cc2c(=O)n3ccccc3nc21`, the survival was 170%.

`Cc1nn(-c2ccccc2)c(OC(=O)C(C)C)c1Sc1ccccc1`: the survival was 48%.

For the compound `Cc1cccc(C(c2sc3nc(-c4ccco4)nn3c2O)N2CCN(c3ccccc3F)CC2)c1` (centres undefined), the survival was 67%.

Take `C=CCn1c(SCC(=O)c2cccs2)nc2sc(C)cc2c1=O`: the survival is 93%.

On to `CC(C)(C)C(=O)Nc1c(C(=O)N2CCN(c3ccc(F)cc3)CC2)oc2ccccc12`, for which the survival was 80%.

As for `CCc1ccc(Cn2c(CNS(=O)(=O)c3ccc4c(c3)CCCC4)nc3cccnc32)cc1`, the survival is 102%.

In the case of `CCSc1nc2ccccc2c(OCc2ccc(Cl)cc2)c1C(=O)OC`, the survival is 98%.

Take `CCc1ccc(C(c2ccccc2)c2c[nH]c3ccc(C)cc23)s1` (centres undefined): the survival was 69%.

As for `O=C(c1ccc(Cl)cc1)N(Cc1ccco1)Cc1ccco1`, the survival is 97%.

In the case of `CCOC(=O)c1cc(-c2ccc(C)cc2)n(CCC(=O)Nc2ccc(OC)c(OC)c2)c1C`, the survival was 52% (active).

As to `CCOC(=O)c1cccc(NC(=O)c2cc3cc4cc(OC)ccc4nc3s2)c1`, the survival is 76%.

On to `COc1ccc(NC(=O)c2cc(S(=O)(=O)N3CCCC(C)C3)cn2C)c(OC)c1` (centres undefined), for which the survival is 87%.

Regarding `CCc1cccc2sc(N3CCN(C(=O)c4cc5ccccc5cc4OC)CC3)nc12`, the survival was 119%.

Take `N#Cc1ccccc1NC(=O)C(=O)NCCc1csc(-c2ccc(C(F)(F)F)cc2)n1`: the survival was 85%.

As to `COc1cccc(-c2ccc3c(N)c(C(=O)c4ccc(Br)cc4)sc3n2)c1`, the survival was 28% (active).

Consider `CCN(C(=O)Cn1nnc2sc(-c3ccccc3)cc2c1=O)c1cccc(C)c1`, for which the survival is 50% (active).

Consider `CCc1cccc(NC(=O)Cn2c(=O)n(CCCCCC(=O)NCc3ccc(F)cc3)c(=O)c3sccc32)c1`, for which the survival was 63%.

For `COc1ccccc1C(=O)N1c2ccccc2C(C)(c2ccc(Cl)cc2)CC1(C)C` (centres undefined), the survival is 0% (active).

For the compound `CCn1c(C(=O)Nc2cc(C)cc(C)c2)cc2sc(Cl)cc21`, the survival was 109%.

As to `CC(C)OCCCn1c(SCC(N)=O)nc2c(sc3ccccc32)c1=O`, the survival is 92%.

Take `CCOc1ccc(Cn2nnc(C(=O)Nc3cccc(SC)c3)c2N)cc1`: the survival was 30% (active).

For the compound `Cc1cc(C)c2c(=O)cc(C(=O)NCc3ccc(S(N)(=O)=O)cc3)oc2c1`, the survival was 117%.

On to `CC(C)CNS(=O)(=O)c1ccc(S(=O)(=O)N2CCCC(C(=O)NC3CCCCC3)C2)cc1` (centres undefined), for which the survival is 75%.

On to `Cc1nccn1S(=O)(=O)c1c(C(C)C)cc(C(C)C)cc1C(C)C`, for which the survival was 86%.

`CCOc1ccc2nc(N3CCCC(C(=O)NCCc4ccc(C)cc4)C3)sc2c1` (centres undefined): the survival was 64%.

As to `Cc1cccc(-c2noc(CN(C(=O)c3ccc(C)c(C)c3)C(C)C)n2)c1`, the survival was -3% (active).

For `COc1ccc(C)cc1Nc1nc2ccccc2c2nnc(C)n12`, the survival is 135%.

For the compound `COc1ccc(NC(=O)c2ccco2)cc1NC(=O)c1ccc(OC(C)C)cc1`, the survival is 121%.

On to `CCOC(=O)c1cc(-c2ccccc2)n(-c2cccc(C(=O)Nc3ccc(OC)cc3)c2)c1C`, for which the survival was 83%.

`Cc1ccc(S(=O)(=O)N2CC=C(c3c(C)n(CC(=O)N4CCCC4)c4ccccc34)CC2)cc1C`: the survival is 72%.

On to `O=C(Nc1c(Cl)cccc1Cl)c1cc(-c2ccc3c(c2)OCO3)on1`, for which the survival was 39% (active).

As to `Cc1ccc(N2C(=O)C(CC(=O)Nc3ccc(F)cc3)N(CCC3=CCCCC3)C2=O)cc1` (centres undefined), the survival was 55% (active).

With `COc1ccc2c(c1)CCc1c(C(=O)Nc3c(C)nn(Cc4ccccc4)c3C)noc1-2`, the survival is 118%.

For the compound `CCOC(=O)C1=C(CS(=O)(=O)c2ccc(OC)c(Cl)c2)NC(=O)NC1c1cccc(OC)c1` (centres undefined), the survival was 59%.

For the compound `Cc1ccc(-c2ccc(=O)n(CC(=O)Nc3cccc(C#N)c3)n2)cc1`, the survival was 112%.

With `COc1ccc2c(c1)c1c(c(=O)n(Cc3ccccc3)c(=O)n1Cc1ccccc1)n2C`, the survival was -1% (active).

Turning to `CCc1nn(CC(=O)NCCN(CC(C)C)CC(C)C)c(=O)c2cc3sc(C)cc3n12`, the survival was 68%.

`CCCn1c(=O)sc2cc(NC(=O)c3ccccc3OCC)ccc21`: the survival is 93%.

Consider `N#Cc1cc2cc3c(cc2nc1SCC(=O)N1CCN(c2ccc(F)cc2)CC1)OCCO3`, for which the survival is 67%.

`CCOc1ccc(-n2nc(CO)c(C(=O)NCc3cccc(OC)c3)n2)cc1`: the survival was 41% (active).

Take `Cn1ccc2cc(S(=O)(=O)N3CCN(C(=O)Nc4ccc(F)cc4F)CC3)ccc21`: the survival was 70%.

Regarding `Cc1cccc(C)c1-n1ncc(C(=O)NCCN2CCOCC2)c1C1CCN(C(=O)OC(C)(C)C)CC1`, the survival was 101%.

For `COc1ccc(S(=O)(=O)N2CCN(Cc3nc4ccc(C)cc4o3)CC2)cc1OC`, the survival is 84%.

On to `CN(Cc1ccccc1)S(=O)(=O)c1cc(Br)cc2c1N(C(=O)C1CC1)CC2`, for which the survival is 34% (active).

`Cc1ccc(C(=O)Nc2ccc(-c3nc4ccccc4s3)c(O)c2)c(C)c1`: the survival is 84%.

Take `Fc1ccc(-n2ncc3c(N4CCC(Cc5ccccc5)CC4)ncnc32)cc1`: the survival was 90%.

Consider `Cc1cccc(C(=O)Nc2cccc(C(=O)OCc3cc(=O)n4nc(C(C)C)sc4n3)c2)c1`, for which the survival was 113%.

On to `Cc1ccc(C(=O)CSc2nc(C)cc(C)c2C(=O)Nc2cccc(C)c2)cc1`, for which the survival is 43%.

For the compound `C/C(=N\NC(=O)CNc1ccccc1)c1ccccc1`, the survival is 85%.

`CCOc1ccccc1Nc1nc(-c2cccc(Cl)c2)c2c(n1)-c1ccccc1OC2`: the survival is 61%.

As to `CCOc1ccc(NS(=O)(=O)c2ccc3c4c(cccc24)C(=O)N3)cc1`, the survival is 83%.

Regarding `CCCN(C(=O)Cc1nc(-c2ccc(OC)cc2)no1)c1ccccc1C`, the survival was 85%.

With `Cc1nc2cc(C(F)(F)F)ccc2n1C1CCN(CC(=O)N2CCCC2)CC1`, the survival is 109%.

Consider `CC1CCN(S(=O)(=O)c2ccc(NC(=O)CSc3nnnn3C)cc2)CC1`, for which the survival was 97%.

Consider `CCOC(=O)c1ccc(Nc2c(-c3ccc(O)cc3)nc3nc[nH]n23)cc1`, for which the survival was 91%.

Regarding `COc1ccccc1NC(=O)CN1C(=O)CSc2ccc(S(=O)(=O)N3CCCC3)cc21`, the survival was 99%.

`CCOc1ccc(N2CC(c3nc4ccccc4n3CCCOc3ccccc3)CC2=O)cc1` (centres undefined): the survival was 51%.

Take `CCC(C)(C)N1CC(=O)N(Cc2ccccc2)C(c2ccc(OC)cc2)C1=O` (centres undefined): the survival is 78%.

Regarding `Cc1cc(C)cc(OCCn2c(C3CC(=O)N(c4ccccc4Cl)C3)nc3ccccc32)c1` (centres undefined), the survival was 85%.

With `Cc1ccc(C)c(Nc2nnc(-c3ccc(C)c(S(=O)(=O)N4CCN(C)CC4)c3)c3ccccc23)c1`, the survival is 84%.

Take `COC(=O)c1ccc(Cn2c(SCc3ccc(F)cc3)nc3ccncc32)cc1`: the survival is 54%.

As for `CCCCNC(=O)C(CC)Sc1nnc(-c2ccc(F)cc2)c(-c2ccc(F)cc2)n1` (centres undefined), the survival is 83%.

Turning to `O=C(Cn1nc(-c2ccc(Cl)cc2)c2ccccc2c1=O)Nc1cccc(Br)c1`, the survival is 28% (active).

Take `CCOC(=O)c1ccc(Nc2c(-c3ccc(N(C)C)cc3)nc3nc[nH]n23)cc1`: the survival was 102%.

Consider `COC(=O)c1c(NC(=O)c2nc(SCc3ccc(F)cc3)ncc2Cl)sc2c1CCCC2`, for which the survival is 47%.

Take `O=C(NC1CCCCC1)c1ccc(CSc2nc3cccnc3n2Cc2ccccc2F)cc1`: the survival is 93%.

As to `Cc1ccc(Cl)cc1N1CCN(C(=O)CCn2c(=O)c3cccn3c3cccnc32)CC1`, the survival was 39% (active).

For the compound `O=C(CCN1C(=O)CSC1=O)Nc1ccccc1`, the survival was 114%.

On to `Cc1cc(N2CCN(c3cccc(C)c3C)CC2)n2cnnc2n1`, for which the survival was 99%.

As for `CCCc1ccc(OCC(=O)Nc2sc3c(c2C(=O)OC)CCCCC3)cc1`, the survival was 38% (active).

In the case of `O=C(NC1CC(=O)N(c2ccccc2)C1)c1cc2ccccc2o1` (centres undefined), the survival is 89%.

For `Cc1cc(C)c(S(=O)(=O)Nc2nnc(C(F)(F)F)s2)c(C)c1`, the survival was 36% (active).

Turning to `Cc1ccc(NS(=O)(=O)c2ccc3c(c2)NC(=O)CCS3)cc1C`, the survival was 79%.

As for `On1c2c(c3c4nonc4ccc31)CCCC2`, the survival was 0% (active).

For the compound `CCCOc1ccc(OC(=O)c2c(-c3ccccc3Cl)noc2C)cc1`, the survival was 84%.

In the case of `Cc1ccc(NC(=O)CSc2nnc(-c3ccc([N+](=O)[O-])cc3)o2)c(C)c1`, the survival is 73%.

As for `CC1CN(C(=O)N2CCC(C(=O)NCc3ccccc3F)CC2)c2cc(Cl)ccc2O1` (centres undefined), the survival is 60%.

With `O=C(NCc1ccccc1)c1cc2ccc3cccnc3c2[nH]1`, the survival is 80%.

Turning to `CCOC(=O)C1CCCN(S(=O)(=O)c2ccc3c(c2)CCCN3C(C)=O)C1` (centres undefined), the survival was 80%.

With `COc1ccc(N(CC(=O)Nc2ccc(Cl)cc2C)S(=O)(=O)c2ccccc2)c(OC)c1`, the survival is 113%.

As for `CCC1/C(=N\O)CC(c2ccco2)NC1c1ccco1` (centres undefined), the survival is 84%.

Turning to `CN(C)C(=O)c1ccc(S(=O)(=O)NCc2ccccc2Cl)s1`, the survival is 94%.

Turning to `COc1ccccc1CNC(=O)c1ccc(Cn2c(SCc3ccccc3)nc3cccnc32)cc1`, the survival is 37% (active).

With `CC(C)(C)c1ccc(C(=O)N2CCC(C(=O)O)CC2)cc1`, the survival was 68%.

With `CN(Cc1ccco1)S(=O)(=O)c1nnc(NC(=O)c2ccccc2)s1`, the survival is 23% (active).

Regarding `CC(=O)Nc1c(C)nn(-c2ccccc2)c1N1CCC(C(=O)Nc2ccc(C)cc2Cl)CC1`, the survival is 72%.

Regarding `Cc1ccc(-n2nc(CO)c(C(=O)NC(C)c3ccccc3)n2)cc1C` (centres undefined), the survival is 41% (active).

On to `Fc1cccc(CSc2ccc(-c3cccs3)nn2)c1`, for which the survival is 94%.

For the compound `CSc1ncc(C(=O)NCc2ccc(F)cc2)c(-c2ccccc2)n1`, the survival was 95%.

In the case of `O=C(C1COc2ccccc2O1)N(Cc1cccnc1)c1nc2c(F)cccc2s1` (centres undefined), the survival was 84%.
